Compounds without any hit were thinned out: in the full panel of roughly 83,000, 20% have a hit.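 Treatment: one concentration, 48 hours, 96-well format. Scoring: percent growth, with anything below 10 considered active.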 Values without a mark were called inactive. Activity calls are given as the source filed them.
What was measured:
Assay in all cases: NCI-60 one-dose screen, 48 h (100 = growth as untreated, 0 = no growth, -100 = all killed)
Conditions in all cases: 10 µM unless noted
HCT-15 colon = system: HCT-15 colon
HT29 colon = system: HT29 colon
SNB-75 CNS = system: SNB-75 CNS
SNB-19 CNS = system: SNB-19 CNS
U251 CNS = system: U251 CNS
PC-3 prostate = system: PC-3 prostate
SK-MEL-5 melanoma = system: SK-MEL-5 melanoma
UACC-62 melanoma = system: UACC-62 melanoma
LOX IMVI melanoma = system: LOX IMVI melanoma
SK-MEL-28 melanoma = system: SK-MEL-28 melanoma
SK-MEL-2 melanoma = system: SK-MEL-2 melanoma
EKVX NSCLC = system: EKVX NSCLC
SN12C renal = system: SN12C renal
UO-31 renal = system: UO-31 renal
TK-10 renal = system: TK-10 renal
ACHN renal = system: ACHN renal
CAKI-1 renal = system: CAKI-1 renal
A498 renal = system: A498 renal
CCRF-CEM leukemia = system: CCRF-CEM leukemia
MOLT-4 leukemia = system: MOLT-4 leukemia

Row | SMILES | growth (HCT-15 colon) | growth (HT29 colon) | growth (SNB-75 CNS) | growth (SNB-19 CNS) [%] | growth (U251 CNS) | growth (PC-3 prostate) | growth (SK-MEL-5 melanoma) [%] | growth (UACC-62 melanoma) [%] | growth (LOX IMVI melanoma) [%] | growth (SK-MEL-28 melanoma) [%] | growth (SK-MEL-2 melanoma) [%] | growth (EKVX NSCLC) [%] | growth (SN12C renal) | growth (UO-31 renal) [%] | growth (TK-10 renal) | growth (ACHN renal) | growth (CAKI-1 renal) | growth (A498 renal) | growth (CCRF-CEM leukemia) [%] | growth (MOLT-4 leukemia)
1 | CCO/C=N/NC(=O)c1ccncc1 | 108% | 101% | 93.3% | 105 | 105% | 97.3% | 104 | 107 | 98.7 | 108 | 102 | 102 | 111% | 98.9 | 103% | 108% | 100% | 104% | 106 | 107%
2 | O=C(O)C(=Cc1c2ccccc2cc2ccccc12)C(=O)O | 106% | 105% | 104% | 101 | 101% | 97.2% | 104 | 93.5 | 86.8 | 114 | 104 | 104 | 101% | 82 | 93.3% | 97.6% | 99.9% | 83.3% | 101 | 92.4%
3 | CCN(Cc1ccc(CN(CC)C(=O)C(Br)Br)cc1)C(=O)C(Br)Br | 24.5% | 6.76% (active) | 54.9% | 60.8 | -9.38% (active) | 41.3% | 12.3 | 18.2 | 37.1 | 36.7 | 76.9 | 31.3 | 48.9% | 52.2 | 48.1% | 12.1% | 28.3% | 38.3% | 24.9 | 34.2%
4 | O=C(/C=C/CN1CCCCC1)Nc1cc2c(Nc3ccc(F)c(Cl)c3F)ncnc2cc1OCCOC(F)F | 7.81% (active) | 2.26% (active) | -12.1% (active) | 40.9 | 31.1% | 1.81% (active) | 25.3 | 34.1 | 12.5 | 48.6 | 36.1 | 11.8 | 7.28% (active) | 10.4 | 8.8% (active) | 5.75% (active) | 5.99% (active) | -21.7% (active) | 24.6 | 1.31% (active)
5 | CCOC(=O)c1cc(/C(=N\O)c2cc(OC)c(OC)c(OC)c2)n2c(C)cccc12 | 25.7% | 9.58% (active) | 9.5% (active) | 42.5 | 26.2% | 31.4% | 14.5 | 27 | 37.9 | 58.4 | 21.8 | 36.6 | 54.3% | 54 | 21.2% | 37.3% | 36% | -1.4% (active) | 22.5 | 28.5%
6 | O=C(Nc1ccc(F)cc1)c1cc([N+](=O)[O-])ccc1O | 68.1% | 61.7% | 78.1% | 70.9 | 61.6% | 54.7% | 30 | 36.8 | 56.3 | 55.9 | 37 | 77 | 82.4% | 58.9 | 81.6% | 73.2% | 67.1% | 25.5% | 59.5 | 63.3%
7 | O=S(=O)(NCCNc1cc(-c2cn(-c3ccccc3)nc2-c2ccccc2)ccn1)c1ccc(F)cc1 | 74.2% | 88.3% | 77.4% | 92.5 | 72.7% | 47.6% | 68.9 | 89.4 | 78.5 | 104 | 108 | 71.3 | 92.8% | 60.7 | 114% | 93% | 66.1% | 83.8% | 83.4 | 70.1%
8 | CCc1c(C(=O)Nc2ccc3ccccc3c2)[nH]c(C)c1C(C)=O | 79.1% | 93.7% | 84.4% | 110 | 98.3% | 74% | 77.4 | 87.2 | 96.3 | 97.8 | 87.9 | 84.3 | 96.6% | 86.8 | 99.8% | 98.6% | 86.4% | 80.2% | 96.1 | 68.5%
